Screens: PubChem BioAssay, Paczesny and Yang Labs, IUPUI and University of Michigan
ST2 inh: inhibitors of human ST2 (IL1RL1) binding to IL-33, primary screen, biochemical, AlphaLISA | 78,000 compounds, 2.3% hits | Interleukin-1 receptor-like 1 (Homo sapiens), Q01638 | AlphaLISA ST2-Fc/biotin-IL-33 interaction, 1 h | AID 1259354, 2018 | inhibition, % for hits at 17 µM; in the data active = inhibition above about 30%
Target sequence (Q01638 whole entry, looked up): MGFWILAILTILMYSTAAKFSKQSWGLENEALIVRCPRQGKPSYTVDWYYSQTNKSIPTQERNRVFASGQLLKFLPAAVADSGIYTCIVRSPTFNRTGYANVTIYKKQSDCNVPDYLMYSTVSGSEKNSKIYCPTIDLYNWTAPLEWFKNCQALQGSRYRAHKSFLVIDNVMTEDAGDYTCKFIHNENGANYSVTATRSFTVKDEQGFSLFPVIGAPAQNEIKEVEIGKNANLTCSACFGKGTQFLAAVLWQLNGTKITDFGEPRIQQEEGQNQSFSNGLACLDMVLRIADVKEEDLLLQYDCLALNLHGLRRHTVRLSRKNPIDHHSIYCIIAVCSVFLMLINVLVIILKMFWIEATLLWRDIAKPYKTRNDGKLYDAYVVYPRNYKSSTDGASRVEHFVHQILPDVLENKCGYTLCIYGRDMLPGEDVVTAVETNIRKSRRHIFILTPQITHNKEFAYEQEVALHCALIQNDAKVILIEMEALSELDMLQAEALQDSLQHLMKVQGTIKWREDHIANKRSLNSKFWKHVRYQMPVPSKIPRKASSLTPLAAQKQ
Large screens that a line does not name were inactive; ! = not confirmed by another sample. The sample as a whole holds a higher share of hits than the screen did.

O=C(c1cn(Cc2cccc3ccccc23)nn1)N1CCN(c2nc3ccccc3o2)CC1	none
N#Cc1c(N)nc(N2CCCC2)c(C#N)c1-c1ccc(Cl)cc1	none
CCn1c(/C=C/c2ccc(F)cc2)nc2ccccc2c1=O	none
COc1ccc(C2SCCN2S(=O)(=O)c2ccc([N+](=O)[O-])cc2)cc1OC (stereo not given)	none
COc1ccc(N2CCCS2(=O)=O)cc1NC(=O)c1c(F)cccc1F	none
COCCn1cnnc1CCNC1CCC2(CCNCC2)CC1	none
Cc1c(C(=O)N2CCN(C)CC2)sc2ncnc(N3CCN(c4ccccn4)CC3)c12	none
COc1cccc(C(=O)Nc2ccc(Nc3nc(C)cc(Nc4ccccc4)n3)cc2)c1	none
COc1ccc2nc(NC(=O)/C=C/c3ccc([N+](=O)[O-])cc3)sc2c1	ST2 inh 31%
CC(C)NC(=O)[C@@H]1C[C@@H](n2cc(-c3cccc(Cl)c3)nn2)CN1	none
Cc1nc(C(C)C)sc1C(=O)N(Cc1ccccn1)CC1CCCO1 (stereo not given)	none
C=CCN1C(=O)S/C(=C/c2ccc(N3CCCC3)o2)C1=O	ST2 inh 44.0%
CC1OC(OC2C(O)C(C(=O)O)OC(OC3CCC4(C)C(CCC5(C)C4C=CC4=C6CC(C)(C)CC(O)C6(C)CCC45C)C3(C)C)C2OC2OCC(O)C(O)C2O)C(O)C(O)C1O (stereo not given)	none
Cc1nnc(NC(=O)c2ccc(C(C)C)cc2)s1	ST2 inh 92.0%
COc1ccc(-c2csc(/C(C#N)=C/c3cccc(F)c3)n2)cc1	ST2 inh 43%
O=C(NC[C@H]1O[C@@H](CO)[C@@H](O)[C@H]1N1CCN(c2ccc(F)cc2)CC1)c1ccc(F)c(Cl)c1	ST2 inh 34%
COc1ccc2nc(SCCc3ccccc3)nc(C)c2c1	none
Cc1ccc(-c2nc(NCCc3cccnc3)ncc2-c2ccc(N)nc2)cc1	none
Nc1ncnc2c1ncn2CCOc1ccccc1	none
NN(Cc1ccccc1)c1ccccc1	ST2 inh 37%
O=C1CCc2cc(S(=O)(=O)Nc3cccc4c3CCCC4)ccc2N1	none
CCn1nc(-c2ccccn2)nc2c(=O)n(C)c(=O)nc1-2	none
Cc1onc(-c2ccccc2)c1C(=O)Nc1cccc(NC(=O)c2c(-c3ccccc3)noc2C)n1	none
NCCc1cccc(-c2cc(NCc3ccccn3)nc3[nH]ccc23)c1	ST2 inh 35.0%
Cc1cc(C)n(-c2ccc(C(F)(F)F)cc2[N+](=O)[O-])n1	none
O=C(NCc1ccco1)C1C2C=CC3(CN(Cc4cccs4)C(=O)C13)O2 (stereo not given)	none
Cc1onc(-c2ccccc2)c1C(=O)Nc1cc2cccc([N+](=O)[O-])c2oc1=O	ST2 inh 46.0%
C[C@@H]1O[C@@H](O[C@@H]2[C@@H](O)[C@H](C)O[C@@H](OCC3OC(Oc4c(-c5ccc(O)c(O)c5)oc5cc(O)cc(O)c5c4=O)C(O)C(O)C3O)[C@@H]2O)[C@H](O)[C@H](O)[C@H]1O (stereo not given in full)	none
Cn1c(C(=O)NCc2ccc(Cl)cc2)cc2c(=O)n3ccccc3nc21	none
NC(=O)C1CCN(c2nc(O)c(C3=c4ccccc4=NC3=O)s2)CC1	none
Cc1cc(C)n2nc3nc(N4CCC(C)CC4)nc(-c4ccccc4)c3c2n1	none
COc1cc(/C=C2\SC(c3ccccc3)=NC2=O)cc(Br)c1O	ST2 inh 40.0%
Cc1ccc(C(=O)Nc2c3c(nn2C(C)(C)C)CSC3)cc1C	none
CCc1cc2c(=O)oc(-c3ccccc3C)nc2s1	ST2 inh 33%
CN1CCN([C@@H]2[C@H](O)[C@H](CO)O[C@@H]2CNC(=O)c2cccc(F)c2)CC1	ST2 inh 32%
c1ccc(CNn2cnnc2)cc1	none
COC(=O)c1cc(O)c(OCc2ccccc2)c(O)c1	none
CCCNS(=O)(=O)c1ccc(OC)c(OC)c1	none
COc1cccc(CC2(C(=O)O)CCN(C(=O)C(C)C)CC2)c1	none
O=C1[C@@H]2C3c4ccccc4C(Br)(c4ccccc43)[C@@H]2C(=O)N1c1ccc([N+](=O)[O-])cc1	ST2 inh 34.0%
O=C1C2[C@H](C(=O)N1c1cccc(Br)c1)C1c3ccccc3C2(C(=O)O)c2ccccc21 (stereo not given in full)	none
CCOc1ccc(C(=O)Nc2nc(C)c(C(=O)N(C)C)s2)cc1	none
CC(=O)Oc1ccc2c(=O)c(-c3csc(-c4ccccc4)n3)coc2c1	none
c1ccc(-c2nccn2CC2OCCc3ccccc32)nc1 (stereo not given)	none
O=C(NCCN1CCCC1)C1CCN(S(=O)(=O)N2CCCCC2)CC1	none
c1cnc(-c2cc(NC3CCNCC3)nc3[nH]ccc23)nc1	ST2 inh 41%
Cc1csc2ncc(C(=O)Nc3ccccc3)c(=O)n12	none
CCn1cnc2cc(NCc3ccc(C)cc3)ccc21	none
COc1ccc(NC(=O)c2cc(C3CC3)on2)c(OC)c1	none
CCCOc1ccc(-c2nc(OC)c3ccccc3n2)cc1	none
CN1CCC2(CC1)CN(Cc1ccccc1C(=O)O)CCN2C	none
O=C(C1CC1)N1CCc2cc(S(=O)(=O)NCc3ccccc3)ccc21	none
Cn1cnnc1Sc1ccc(-c2nccn2-c2ccc3c(c2)COC3)o1	none
COc1ccc(-c2nn(-c3ccccc3C)cc2CNC2CCOCC2)cc1F	none
COC(=O)c1c[nH]n2c(=O)c(Cc3cccc(C)c3)c(C)nc12	none
COc1cc(-c2oc(-c3ccc(O)c(OC)c3)c(C)c2C)ccc1O	none
COc1ccc2nc(SC(=O)c3ccccc3)nc(C)c2c1	ST2 inh 43%
CCCn1ncc(CN2CCCC(Cc3cccc(OC)c3)(C(=O)OCC)C2)c1C (stereo not given)	none
CCN(CC)CCNC(=O)CCc1nc(-c2ccc(C)cc2)no1	none
COc1nc(N(C)C)nc(N(C)C)n1	none
O=C(c1cnc(N2CCN(c3ccccn3)CC2)c2ccccc12)N1CCN(c2ccccn2)CC1	none
COc1ccc(NC2=CC(=NS(=O)(=O)c3ccc(Cl)cc3)c3ccccc3C2=O)cc1	ST2 inh 93%
O=C(CN1C(=O)CC(c2ccccc2)Sc2ccccc21)N1CCCCC1 (stereo not given)	none
COc1ccc(Nc2c(-c3ccc(F)cc3)nc3cnccn23)cc1	none
CCOc1ccc(C(=O)Nc2c(C)cccc2CC)cc1[N+](=O)[O-]	none
CCC1CCCCN1C(=O)CSc1nc2c(c(=O)n1-c1ccc(C)cc1)SCC2 (stereo not given)	none
CC(=O)c1cccc(N2C(=O)C3C4CCC(C4)C3C2=O)c1 (stereo not given)	none
COc1cccc(OCc2cc(C(=O)NC(C)c3c(C)nn(C)c3C)n[nH]2)c1 (stereo not given)	none
c1cc(-c2ccc(CN(Cc3ccsc3)CC3CCCO3)o2)[nH]n1 (stereo not given)	none
O=C(O)c1ccc2c(c1)C1C=CCC1C(c1ccc(Br)cc1)N2 (stereo not given)	none
O=C(O)c1ccc(NC(=O)C2CCCCC2C(=O)O)cc1 (stereo not given)	none
Cc1cccc(C(=O)N2CCN=C2SCc2ccccc2F)c1	none
Cc1ncc(-c2cnc3ccccc3c2)[nH]1	none
CN1CCN([C@@H]2[C@H](O)[C@H](CO)O[C@@H]2CNC(=O)Nc2cccc(Cl)c2)CC1	none
N#Cc1ccccc1N=Cc1ccc(Br)c([N+](=O)[O-])c1	ST2 inh 30%
COc1ncc(-c2cc(NCCN(C)C)nc3[nH]ccc23)c(OC)n1	none
COc1ccc(C(=O)Nc2ccc(Nc3nc(C)cc(Nc4ccc(C)cc4)n3)cc2)cc1OC	none
O=S(=O)(Nc1ccc(Oc2ccccc2)cc1)c1ccc(Cl)cc1	none
Oc1c(C=Nc2ccc(F)cc2)[nH]c2ccc(Br)c(Cl)c12	ST2 inh 30.0%
COc1ccc(-c2cc(-c3ccccc3)nc(Br)c2C#N)cc1	none
O=C1C(Nc2ccccc2)=CC(c2ccc(O)cc2)N1c1ccccc1 (stereo not given)	none
CCN(CC)c1ccc(N=Cc2ccccc2O)cc1	ST2 inh 79.0%
O=C(Nc1ccc(-c2cscn2)cc1)C1CCCN(C(=O)c2cccs2)C1 (stereo not given)	none
O=C(O)CCCc1c[nH]c2ccccc12	none
CNC(=O)C(C)N(C)Cc1nc2ccccc2n1CC(C)C (stereo not given)	none
